These results are taken from PubChem BioAssay AID652042 (Broad Institute, 2013).

The whole screen tested about 1,100 compounds, of which about 350 (32%) were called active. No rule for the calls is given here. Only a sample is shown. Entries with a potency or affinity are not part of this list.

This test can be described thus: viability loss in CEM21 cells – cell-based, CellTiter-Glo luminescence, cherry-picked, cytotoxicity control for viral fusion inhibitor project, dose response (AID 652042). The conditions noted are these: CellTiter-Glo ATP luminescence, 24 h; series mostly up to 35 µM.
On to `COc1ccc(S(=O)(=O)N2CCCCC2)cc1NC(=O)CCCOc1ccc(C)cc1`, for which the activity change, negative = cytotoxicity entry was “inactive”. Next, `COc1ccc(S(=O)(=O)N2CCCCC2)cc1NC(=O)Cc1sc(C)nc1-c1ccc(F)cc1`: “inactive”; `COc1ccc(NC(=O)c2cc(CC(C)C)nc3ccccc23)cc1`: “inactive”; `CC[C@@]12C(=O)N(c3cccc(F)c3)C(=O)N1[C@H](c1ccc(Cl)cc1)[C@@H]1C(=O)N(C3CCCCC3)C(=O)[C@@H]12`: “inactive”.

As for `Nc1ccc(-c2nc3ccc(C(=O)O)cc3s2)cc1`, the activity change, negative = cytotoxicity result is “inactive”.

As to `COc1ccccc1CNC(=O)C[C@H]1C[C@@H]2c3cc(NC(=O)c4cccnc4)ccc3O[C@@H]2[C@@H](CO)O1`, the activity change, negative = cytotoxicity entry was “inactive”. Next, `COC(=O)c1c(C)oc(C)c1S(=O)(=O)NC(c1ccccc1)c1ccccc1`: “inactive”; `Cc1cc(Oc2ccc(C#N)cc2)nc(NCc2ccccc2)n1`: “inactive”. Next, `COc1ccc(Nc2c(CCc3ccccc3)nc3nc(C)cc(C)n23)cc1`: “inactive”; `Cc1cc(C)n2nc(NCc3cccc(Br)c3)nc2n1`: “inactive”. Next, `CCOc1ccc(C(C)=O)cc1COC(=O)c1ccccc1C(=O)N(C)Cc1ccccc1`: “inactive”. Consider `Clc1ccc(OCCN2CCN(c3ncnc4sccc34)CC2)cc1`, for which the activity change, negative = cytotoxicity entry is “inactive”. Regarding `Cc1ccc(Cn2ncc3c(N4CCN(c5ccc(C)cc5)CC4)ncnc32)cc1`, the activity change, negative = cytotoxicity entry was “inactive”. Next, `O=C(COC(=O)c1cccc(S(=O)(=O)N2CCOCC2)c1)NCc1ccccc1`: “inactive”; `CSc1ncccc1C(=O)OCC(=O)Nc1ccc(C)c(S(=O)(=O)N2CCOCC2)c1`: “inactive”; `Cc1noc(C)c1S(=O)(=O)N(C)C[C@H]1Oc2ccc(NC(=O)Nc3ccccc3)cc2CC(=O)N([C@H](C)CO)C[C@H]1C`: “inactive”. Under `COc1ccc(S(=O)(=O)Nc2ccc3c(c2)CC(=O)N([C@H](C)CO)C[C@H](C)[C@H](CN(C)S(=O)(=O)c2ccccc2)O3)cc1` stands “inactive”. `C=CC[n+]1c(-c2ccc(OC)c(OC)c2)csc1NNC(=O)Nc1ccccc1`: the activity change, negative = cytotoxicity result was “inactive”.

Take `C=C1CCN([C@@H](CC(C)C)C(=O)Nc2ccc(OC)cc2)S(=O)(=O)c2ccccc21`: the activity change, negative = cytotoxicity result was “inactive”. For `Cc1nn(C)c(Cl)c1NC(=O)OCc1ccc(Cl)cc1Cl`, the activity change, negative = cytotoxicity entry is “inactive”. As to `O=C(Nc1ccc(Cl)cn1)C1CCCN1S(=O)(=O)c1cccc2ccccc12` (stereo not drawn), the activity change, negative = cytotoxicity result was “inactive”. Next, `CC(Cl)=CCn1c(NCCc2ccccc2)nc2c1c(=O)n(C)c(=O)n2C`: “inactive”; `CNc1nc2c(c(=O)n(C)c(=O)n2C)n1Cc1ccccc1`: “inactive”. Consider `O=C(N[C@@H]1CC[C@H](CCNS(=O)(=O)c2ccc(F)cc2)O[C@@H]1CO)C1CC1`, for which the activity change, negative = cytotoxicity result is “inactive”.

Regarding `CCOC(=O)C1CCCN(Cc2nc(N)nc(Nc3ccc(OC)cc3)n2)C1` (stereo not drawn), the activity change, negative = cytotoxicity entry was “inactive”.

For `O=C(CN1C(=O)c2ccccc2S1(=O)=O)c1ccccc1Cl`, the activity change, negative = cytotoxicity entry was “inactive”. For the compound `Cc1ccc(S(=O)(=O)Nc2ccc3c(c2)CC(=O)N([C@H](C)CO)C[C@H](C)[C@H](CN(C)S(=O)(=O)c2ccccc2)O3)cc1`, the activity change, negative = cytotoxicity result was “inactive”. Under `C[C@H](CO)N1C[C@H](C)[C@H](CN(C)C(=O)Nc2ccccc2)Oc2c(NS(=O)(=O)c3ccc(F)cc3)cccc2C1=O` stands “inactive”; under `C[C@H](CO)N1C[C@H](C)[C@H](CN(C)S(=O)(=O)c2ccc(F)cc2)Oc2ccc(NS(=O)(=O)c3ccccc3)cc2CC1=O`, “inactive”; under `C[C@H](CO)N1C[C@H](C)[C@H](CN(C)S(=O)(=O)c2ccccc2)Oc2ccc(NS(=O)(=O)c3ccc(F)cc3)cc2CC1=O`, “inactive”. As to `C[C@@H]1CN([C@H](C)CO)C(=O)c2cccc(NS(=O)(=O)c3ccc(Cl)cc3)c2O[C@H]1CN(C)CC1CCCCC1`, the activity change, negative = cytotoxicity result was “inactive”. Under `C[C@@H]1CN([C@H](C)CO)C(=O)c2cccc(NS(=O)(=O)c3ccc(F)cc3)c2O[C@@H]1CN(C)Cc1ccc(C(F)(F)F)cc1` stands “inactive”. Under `C[C@H]1CN([C@@H](C)CO)C(=O)c2cc(NS(C)(=O)=O)ccc2O[C@@H]1CN(C)Cc1ccc(Cl)c(Cl)c1` stands “inactive”; under `C[C@H]1CN([C@@H](C)CO)C(=O)c2cccc(NS(=O)(=O)c3ccc(Cl)cc3)c2O[C@@H]1CN(C)Cc1ccc(C(F)(F)F)cc1`, “inactive”; under `Clc1ccc2c(c1)C(C1=NCCN1)c1ccccc1CS2` (stereo not drawn), “inactive”. Next, `C[C@@H]1CN([C@@H](C)CO)C(=O)c2cc(NC(=O)c3ccccc3)ccc2O[C@@H](C)CCCCO[C@H]1CN(C)Cc1ccc(C(=O)O)cc1`: “inactive”; `CC1CCC(NC(=O)CCn2ccc3cc(S(=O)(=O)N4CCCC4)ccc32)CC1` (stereo not drawn): “inactive”; `Cc1cc(C)c(S(=O)(=O)N2CCCCC2)cc1N(C)S(=O)(=O)c1ccc(Cl)cc1`: “inactive”.

For the compound `CC(=O)C1=C(C)N(Cc2ccc(Br)cc2)C(=S)NC1c1cccc(Cl)c1` (stereo not drawn), the activity change, negative = cytotoxicity entry was “inactive”. Next, `COc1ccc(C2=Nn3c(nnc3-c3ccncc3)SC2)cc1`: “inactive”; `C=CCN(Cc1ccc(OC)c(OC)c1)C(=O)c1cc2cc(F)ccc2[nH]1`: “inactive”. Consider `COc1cccc(NC(=O)Nc2cccc(C(=O)O)c2)c1`, for which the activity change, negative = cytotoxicity result is “inactive”. Turning to `COc1ccc(-c2noc(CCCC(=O)O)n2)cc1`, the activity change, negative = cytotoxicity entry was “inactive”. Under `CN(C)c1ccc(O)c2c1CC1CC3[C@@H](N(C)C)C(=O)C(C(N)=O)=C(O)[C@]3(O)C(=O)C1=C2O` (stereo partly drawn) stands “inactive”. Under `CC1(C)CC2CC(C)(CN2S(=O)(=O)c2cccc(C(=O)OCC(=O)NC(N)=O)c2)C1` (stereo not drawn) stands “inactive”; under `COc1ccccc1C(=O)NC(CCSC)C(=O)N1CCN(C/C=C/c2ccccc2)CC1` (stereo not drawn), “inactive”; under `COCCn1c(=S)[nH]c2cc(C(=O)N3CCN(Cc4ccc5c(c4)OCO5)CC3)ccc2c1=O`, “inactive”. Under `CCCCCn1c(=O)[nH]c2cc(C(=O)N3CCN(Cc4ccc5c(c4)OCO5)CC3)ccc2c1=O` stands “inactive”. Consider `NC(=O)c1sc2nc3c(c(-c4cccs4)c2c1N)CCCCC3`, for which the activity change, negative = cytotoxicity result was “inactive”. On to `Cc1ccc(S(=O)(=O)N(C)C[C@@H]2Oc3ccc(NS(=O)(=O)c4c(C)noc4C)cc3CC(=O)N([C@H](C)CO)C[C@@H]2C)cc1`, for which the activity change, negative = cytotoxicity result was “inactive”.

For the compound `C[C@H]1CN([C@@H](C)CO)C(=O)c2c(c3ccccc3n2C)-c2ccccc2CO[C@H]1CN(C)C(=O)CCC(F)(F)F`, the activity change, negative = cytotoxicity result was “inactive”. Under `C[C@H](CO)N1C[C@H](C)[C@H](CN(C)S(=O)(=O)c2ccccc2)Oc2ncc(/C=C/c3ccccc3)cc2C1=O` stands “inactive”.

For `CCOC(=O)[C@@H]1[C@H]2COc3ccc(Br)cc3[C@@H]2N2C(=O)N(c3ccccc3)C(=O)[C@@]12C`, the activity change, negative = cytotoxicity result was “inactive”.
